Experimental data as given in ChEMBL document CHEMBL4513216, “Probing the Open Global Health Chemical Diversity Library for Multistage-Active Starting Points for Next-Generation Antimalarials” (ACS Infect Dis, 2020).
In all, about 69,000 compounds went through this assay and about 8,600 (12%) showed an effect of 50% or more. For the sample, strong results were picked, then their nearest neighbours and some compounds at random.

Each molecule was assayed on Plasmodium berghei (assay: Screen against P. berghei liver stage (PbLuc), transformed with Luciferase, at 10uM). Settings: tested at 10 uM.
Format: functional, HepG2

Row | SMILES | INHIBITION
1 | CO[C@@H]1CC[C@H]2[C@H]1OCCN2Cc1ccc(F)c(F)c1 | -8.28%
2 | COCCn1nc(C(=O)N2CCOCC2C)ccc1=O (stereo not drawn) | 47.6%
3 | CN(CCCc1cnn(C)c1)C(=O)C1CCCN(C2CCCC2)C1 (stereo not drawn) | 37.6%
4 | CC(=O)c1c(F)cccc1N1CCC(C(N)=O)CC1 | -13.1%
5 | O=C1CN(C(=O)C2CN(c3ccc(F)cc3)CCO2)CCN1 (stereo not drawn) | -19.925%
6 | Cc1nc(NCc2nnc(C)n2C)c2c(CC(C)C)csc2n1 | 46.6%
7 | Cc1nc(NC(=O)c2c(-n3cnnn3)sc3c2CCCC3)sc1C | 93.7%
8 | Cc1cc(NC(=O)C(c2cccc(F)c2)N2CCOCC2)ccn1 (stereo not drawn) | 41.1%
9 | Cc1nn(C)c2cn(C(C)C(=O)NCc3ccccn3)nc12 (stereo not drawn) | 55.7%
10 | Cc1cnc(C(=O)N2C[C@@H]3CC[C@H]2CN(Cc2cscn2)C3)[nH]1 | 42.1%
11 | O=C(Cc1csc(-c2ccccc2)n1)N[C@@H](C(=O)O)c1ccccc1 | -3.11%
12 | CCc1cc(N2CCC3(CCCNC3=O)C2)nc(N2CCOCC2)n1 (stereo not drawn) | 70.3%
13 | Cc1ccc(N2C[C@H]3OCC[C@H]3[C@H](C(=O)NCC3CC3)C2)nn1 | 49.7%
14 | Cc1ccsc1C(=O)NCc1ccnc(C2CCCOC2)n1 (stereo not drawn) | 5.1%
15 | CC(C)CCNC(=O)c1csc(NC2CC2)n1 | -70.8%
16 | CSCC(CCO)NC(=O)Nc1cc(Br)ccc1C (stereo not drawn) | -4.94%
17 | CCn1nc(C)cc1C(=O)NCc1cc(N(C)C)nc2ccccc12 | 54.4%
18 | CCCC(=O)N1CCC(c2cc3cccnc3c(O)n2)CC1 | 1.62%
19 | Cc1ccc(CN2C[C@H](NC(=O)c3nccn3C)[C@H]3OCCC[C@H]32)o1 | 75.6%
20 | CN(CC(O)C(F)(F)F)C(=O)Nc1cccc(Cn2cccn2)c1 (stereo not drawn) | 13.8%
21 | O=C(NCCc1ccccn1)N1CCSC2(CCCCC2)C1 | 3.17%
22 | CC(NCc1ccc(F)cc1)c1ccc(S(C)(=O)=O)cc1 (stereo not drawn) | 25.5%

Row | SMILES | INHIBITION
23 | Cc1nc(C)n(CC2CCCN(CCc3ccncc3)C2)n1 (stereo not drawn) | 24%
24 | CC1c2ncc(COCC3CC3)n2CCN1C (stereo not drawn) | 21.7%
25 | CCc1ncnc2c1CCN(Cc1cccs1)CC2 | 13.7%
26 | CCN(CC)C(=O)CN1CCC(c2nc(C)c3c(n2)N(C)CCC3)CC1 | 8.12%
27 | CCn1cnnc1C1CCN(C(=O)c2cnc3ccccc3n2)CC1 | 21.3%
28 | O=C(Nc1nc2c(s1)CN(S(=O)(=O)C1CC1)CC2)C1CC1 | 37.9%
29 | CCOCC(=O)N1CCOCC2(CCN(c3ncccn3)C2)C1 (stereo not drawn) | 14.5%
30 | Cn1nnc2c(N3CC(C(=O)NCCC4=CCCCC4)C3)ncnc21 | -19.1%
31 | CCCN1C[C@H](NC(=O)c2cc(C)no2)[C@@H](c2ccc(OC)cc2)C1 | 35.2%
32 | O=C(COc1ccccc1F)NCC(O)(c1ccccc1)C1CC1 (stereo not drawn) | -22.7%
33 | CCc1nc(C)c(-c2nccn2CC2CCCCO2)[nH]1 (stereo not drawn) | -10.2%
34 | Cc1ccc(CCC(=O)N2CCOCC2)cc1Cl | -18%
35 | Cc1cccc(N2CC(c3nnc(N)s3)CC2=O)c1 (stereo not drawn) | 35%
36 | CN1CCN(c2cnn(CCn3cccn3)c(=O)c2)CC1 | 57.3%
37 | O=C(c1cscn1)N1C[C@H]2CN(Cc3nccs3)C[C@H]2C1 | 62.5%
38 | O=C(CCSc1ccccc1)NCC1CCN(Cc2ccsc2)CC1 | 27.6%
39 | CCCn1c(C)c(CC(=O)NC(C)(C)CO)c2c1CC(C)(C)CC2=O | 4.25%
40 | CC(C)(CN1CCC(Cc2ccc(CO)cc2)C1)N1CCOCC1 (stereo not drawn) | 23.5%
41 | Cc1occc1C(=O)NCc1cccnc1N(C)C | 33.15%
42 | Cc1noc(C(C)C)c1C(=O)NS(=O)(=O)c1ccc(Cl)cc1 | -28.4%
43 | Cc1nnc(CN(C)CC2CCCCC2)o1 | 27.5%
44 | CCN(Cc1ccncc1)C1CCN(c2ccccc2)C1=O (stereo not drawn) | -13.1%

Row | SMILES | INHIBITION
45 | c1ccc(NCc2cccc(OCCN3CCOCC3)c2)nc1 | -8.25%
46 | NCc1cn(CC2CCCN(C(=O)NCc3ccc(Cl)cc3)C2)nn1 (stereo not drawn) | 45.8%
47 | COCc1cc(N2CCc3onc(-c4cccc(OC)c4)c3C2)ncn1 | 82.2%
48 | CN(C)c1nccc(C2CN(C(=O)CO)C2)n1 | 1.5%
49 | CC(C)c1ccc(C(C)N2CCCN(C(N)=O)CC2)cc1 (stereo not drawn) | -18.7%
50 | CCCN(Cc1ccccn1)Cc1ccccc1OC | 45.2%
51 | O=C(c1ccc[nH]1)N1Cc2nccn2CC(Cn2ncccc2=O)C1 (stereo not drawn) | -87.3%
52 | CC1(C)O[C@@](C)([C@H]2CC3(CCN(c4cnccn4)CC3)CO2)CC[C@@H]1O | 30.55%
53 | CCOCC1CN(C(=O)c2ccco2)Cc2cnn(C)c21 (stereo not drawn) | 18.4%
54 | CN(C)CCN(C)C(=O)c1ccccc1-n1cc(CN(C)C)cn1 | 1.5%
55 | Cc1c(C[S+](C)[O-])cccc1NC(=O)c1cc(Cl)ccn1 (stereo not drawn) | -42.1%
56 | COc1cccc(CNCc2nc3ccccc3c(=O)[nH]2)c1 | 16.5%
57 | O=C(CCc1ccc2c(c1)OCO2)N1CCCCC1Cn1cccn1 (stereo not drawn) | -0.219%
58 | Cc1ccc(C(=O)N(C)Cc2ccc(Br)o2)c(=O)[nH]1 | 38.6%
59 | O=C1NCC2CN(Cc3ccccc3OCc3ccccn3)CCN12 (stereo not drawn) | 50.3%
60 | COc1ccc(CCC(=O)Nc2ccncc2C)cc1 | 12.8%
61 | Cc1cc(C)n(CC2CN(CC(=O)NC3CCCC3)CCO2)n1 (stereo not drawn) | 0.706%
62 | CC(C)c1noc(C(C)N2CCN(Cc3noc(C4CC4)n3)CC2)n1 (stereo not drawn) | 27.6%
63 | Cn1cc(CN2CCCC3(COCCN(c4cccnc4)C3)C2)cn1 (stereo not drawn) | 32.2%
64 | COCCN1CCC(CN(CC2CCCO2)C(=O)C2CCOCC2)CC1 (stereo not drawn) | 29.9%
65 | NC(=O)c1ccc(NC(=O)c2ccncc2F)cn1 | 9%
66 | Cc1cccc(NS(=O)(=O)c2cc3c(c(C(=O)O)c2)OCCO3)c1 | 7.27%

Row | SMILES | INHIBITION
67 | CC(=O)N1CCC(Cc2cnc(-c3c(C)n[nH]c3C)cn2)CC1 | 1.5%
68 | Cc1ccccc1CNCc1cc(Cl)ccc1O | 15%
69 | CN(Cc1n[nH]c2c1CCCC2)c1nc(C2CC2)nc2c1CCNCC2 | 62.8%
70 | CCC(C)N(Cc1cc(C)n[nH]1)Cc1ccccc1Cl (stereo not drawn) | 79%
71 | Cc1ccc2nccc(C(=O)N3CCOC(CCN(C)C)C3)c2c1 (stereo not drawn) | 43.9%
72 | CN(CCc1ccccn1)C(=O)c1cn2c(n1)CNCC2 | 66.5%
73 | Cc1nn(C)c(C)c1C(=O)NCc1cc(N(C)C)nc2ccccc12 | -21.1%
74 | c1ccc(C(Cn2cnnc2)N2CCOCC2)nc1 (stereo not drawn) | 70.4%
75 | Cc1cnn(CC2CCCN2Cc2nc(C)c3ccccc3n2)c1 (stereo not drawn) | 53%
76 | CC(CN1CCCC1=O)NC(=O)Nc1cccnc1-n1cccn1 (stereo not drawn) | 4.66%
77 | COCCN1C(=O)CCC12CCN(C(=O)NC(C)C)CC2 | -38.4%
78 | CC(O)CN1CCC(CNCc2ccc(OC(F)(F)F)cc2)CC1 (stereo not drawn) | 44.7%
79 | COc1ccccc1C(NCc1ccc(SC)cc1)c1nccn1C (stereo not drawn) | 29.06%
80 | COc1c(Br)cccc1CCNC(=O)c1ncoc1C | -53.1%
81 | O=C(NCc1cccnc1)Nc1cc(C(F)(F)F)c[nH]c1=O | -5.77%
82 | Cc1cc(C)c2nc(C)cc(C(=O)N3CC(O)CO3)c2c1 (stereo not drawn) | 22.6%
83 | O=C(NCC(F)F)c1ccc(S(=O)(=O)NCCc2c[nH]cn2)cc1 | 10.4%
84 | O=C(Nc1ncnc2c1CCC2)c1cccc(F)c1 | -44.2%
85 | CN(C)S(=O)(=O)N1CCC[C@]2(C[C@@H](Oc3ncccc3F)CO2)C1 | 20.6%
86 | CC(C)CCC1=NC2(CCN(C(=O)CN3CCCC3=O)CC2)C(=O)N1 | 82.4%
87 | CCS(=O)(=O)CCN1CCC(N(C)Cc2ncc(C)o2)C1 (stereo not drawn) | 74.4%
88 | O=C1Nc2ccccc2CNC12CCN(CC1CC1)CC2 | 20.1%

Row | SMILES | INHIBITION
89 | Nc1ncccc1C(=O)NCc1ccc(Br)cc1 | -26.3%
90 | CCC(COC)NC(=O)N1CCC(n2ccc(C(F)(F)F)n2)CC1 (stereo not drawn) | -15.1%
91 | CNC(=O)[C@@]12CCC3(CCN(S(C)(=O)=O)CC3)[C@@H]1CN(C(C)=O)C2 | 40.1%
92 | Cc1ccc(S(=O)(=O)N2CC[C@H]3CO[C@H](CN(C)C)[C@H]3C2)cc1 | 32.2%
93 | O=C(Nc1nnc[nH]1)C(c1cccc(F)c1)N1CCOCC1 (stereo not drawn) | 52.6%
94 | COc1cc(CNc2cnn(C(C)(C)C)c(=O)c2Cl)ccn1 | 70.6%
95 | Cc1cc(C(=O)N2CCN(S(C)(=O)=O)[C@@H](C)C2)c(F)cc1F | -14.2%
96 | Cc1nc(C)n(CC2CN(CCCOc3ccccc3C)CCO2)n1 (stereo not drawn) | 24.4%
97 | O=C(c1ccoc1)N1CCC2(CCC(=O)N2Cc2ccncc2)CC1 | 43.8%
98 | FC(F)(F)c1[nH]nc2c1CN(Cc1ccccc1)CC2 | 84.2%
99 | CCN(C)S(=O)(=O)N1CCCC(c2nc(-c3ccccc3)c[nH]2)C1 (stereo not drawn) | 89.1%
100 | O=C(c1ccoc1)N1CCC(NCc2ccccc2Cl)CC1 | 7.81%
101 | Cc1nc(C2CCCN2C(=O)c2ccc(N(C)C)nn2)no1 (stereo not drawn) | -16.98%
102 | CC(=O)N(C)Cc1cccc(NC(=O)N(C)Cc2nccs2)c1 | -49.3%
103 | CCc1nc(CN2CCCN(C(=O)CC(F)(F)F)CC2)cs1 | -19.4%
104 | Cc1nc(-c2ccccc2)ccc1C(=O)N1CCN(CCO)CC1 | 71.2%
105 | c1ccc(Cn2cncn2)c(CNCC2CNc3ccnn3C2)c1 (stereo not drawn) | 36.4%
106 | COCc1nc(C(=O)N2CCCC(n3nc(C)cc3C)C2)cs1 (stereo not drawn) | 25.1%
107 | CCN1CCN(C(=O)c2cc(C(F)(F)F)n[nH]2)[C@H]2CS(=O)(=O)C[C@H]21 | 33.7%
108 | Cc1ccc(-c2nc(CN3C[C@@H](C)NC[C@@H]3C)c(C)o2)s1 | 50.4%
